Data reported in PubChem BioAssay AID1159580 (chemical genetic matrix, 2015).
Several values for one entry are separate records, joined by “and”; a condition that tells them apart may be missing. Equal entries are not always repeated. Among all 5,500 compounds or so, about 2,000 (36%) were called active. Not shown: some 18% with an inconclusive outcome. Rule as the data show it: active = normalized growth mostly below about 0.91 (no sharp cut-off); inconclusive = no clear call, values can overlap the other calls; inactive = mostly above about 0.92. The list shows a part of the results.

Experiment: chemical genetic growth profiling, strain panel (AID 1159580);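 also: tested at 20 µM; growth read once vehicle control cultures reached saturation at 30 °C; 1 = growth at the plate median or of vehicle wells; lower values mean less growth of the strain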
Conditions: growth OD

Measured: normalized growth

CCN(CCCCOC(=O)c1ccc(OC)c(OC)c1)C(C)Cc1ccc(OC)cc1 (stereo not drawn)
inactive: S. cerevisiae deletion strains, locus YAL013W, strain DEP1, stronger effect = lower value 0.982 | S. cerevisiae deletion strains, locus YBR021W, strain FUR4, stronger effect = lower value 0.989 | S. cerevisiae deletion strains, locus YBR229C, strain ROT2, stronger effect = lower value 0.95 | S. cerevisiae deletion strains, locus YCL029C, strain bik1, stronger effect = lower value 0.99 | S. cerevisiae deletion strains, locus YDL035C, strain GPR1, stronger effect = lower value 0.972 | S. cerevisiae deletion strains, locus YDL074C, strain BRE1, stronger effect = lower value 0.987 | S. cerevisiae deletion strains, locus YDL101C, strain DUN1, stronger effect = lower value 0.988 | S. cerevisiae deletion strains, locus YDL134C, strain PPH21, stronger effect = lower value 0.988 | S. cerevisiae deletion strains, locus YDL185W, strain tfp1, stronger effect = lower value 0.991 | S. cerevisiae deletion strains, locus YDL192W, strain arf1, stronger effect = lower value 0.982 | S. cerevisiae deletion strains, locus YDR101C, strain arx1, stronger effect = lower value 0.995 | S. cerevisiae deletion strains, locus YDR150W, strain NUM1, stronger effect = lower value 0.96 | S. cerevisiae deletion strains, locus YDR162C, strain NBP2, stronger effect = lower value 0.977 | S. cerevisiae deletion strains, locus YDR318W, strain mcm21, stronger effect = lower value 0.999 | S. cerevisiae deletion strains, locus YDR388W, stronger effect = lower value 0.998 | S. cerevisiae deletion strains, locus YDR502C, strain sam2, stronger effect = lower value 0.98 | S. cerevisiae deletion strains, locus YEL061C, strain CIN8, stronger effect = lower value 0.979 | S. cerevisiae deletion strains, locus YER110C, stronger effect = lower value 0.963 | S. cerevisiae deletion strains, locus YER155C, strain BEM2, stronger effect = lower value 0.999 | S. cerevisiae deletion strains, locus YER167W, strain BCK2, stronger effect = lower value 0.989 | S. cerevisiae deletion strains, locus YGL078C, strain dbp3, stronger effect = lower value 0.997 | S. cerevisiae deletion strains, locus YGL086W, strain mad1, stronger effect = lower value 0.965 | S. cerevisiae deletion strains, locus YGL248W, strain PDE1, stronger effect = lower value 0.98 | S. cerevisiae deletion strains, locus YGR078C, strain PAC10, stronger effect = lower value 0.995 | S. cerevisiae deletion strains, locus YGR135W, strain pre9, stronger effect = lower value 1.02 | S. cerevisiae deletion strains, locus YGR229C, strain SMI1, stronger effect = lower value 0.978 | S. cerevisiae deletion strains, locus YGR252W, strain gcn5, stronger effect = lower value 0.937 | S. cerevisiae deletion strains, locus YHR030C, strain SLT2, stronger effect = lower value 0.989 and 0.965 | S. cerevisiae deletion strains, locus YHR079C, strain IRE1 (second series), stronger effect = lower value 0.992 | S. cerevisiae deletion strains, locus YHR079C, strain IRE1, stronger effect = lower value 0.956 | S. cerevisiae deletion strains, locus YHR094C, strain hxt1, stronger effect = lower value 0.989 | S. cerevisiae deletion strains, locus YHR129C, strain ARP1, stronger effect = lower value 0.993 | S. cerevisiae deletion strains, locus YHR200W, strain rpn10, stronger effect = lower value 0.992 | S. cerevisiae deletion strains, locus YIL066C, strain RNR3, stronger effect = lower value 0.968 | S. cerevisiae deletion strains, locus YIL073C, strain SPO22, stronger effect = lower value 0.986 | S. cerevisiae deletion strains, locus YIL125W, strain kgd1, stronger effect = lower value 0.985 | S. cerevisiae deletion strains, locus YIR030C, strain dcg1, stronger effect = lower value 0.978 | S. cerevisiae deletion strains, locus YJL095W, strain BCK1, stronger effect = lower value 1.03 and 0.98 | S. cerevisiae deletion strains, locus YJL134W, strain LCB3, stronger effect = lower value 0.979 | S. cerevisiae deletion strains, locus YJL168C, strain set2, stronger effect = lower value 0.995 | S. cerevisiae deletion strains, locus YJL187C, strain SWE1 (second series), stronger effect = lower value 1 | S. cerevisiae deletion strains, locus YJR043C, strain POL32, stronger effect = lower value 1.01 | S. cerevisiae deletion strains, locus YJR066W, strain TOR1, stronger effect = lower value 0.913 | S. cerevisiae deletion strains, locus YJR075W, strain HOC1, stronger effect = lower value 0.98 | S. cerevisiae deletion strains, locus YKL009W, strain mrt4, stronger effect = lower value 0.95 | S. cerevisiae deletion strains, locus YKL068W, stronger effect = lower value 0.998 | S. cerevisiae deletion strains, locus YKL085W, strain MDH1 (second series), stronger effect = lower value 0.987 | S. cerevisiae deletion strains, locus YKL085W, strain MDH1, stronger effect = lower value 0.987 | S. cerevisiae deletion strains, locus YKL190W, strain CNB1, stronger effect = lower value 0.99 | S. cerevisiae deletion strains, locus YKR001C, strain vps1, stronger effect = lower value 0.988 | S. cerevisiae deletion strains, locus YLR039C, strain RIC1, stronger effect = lower value 0.983 | S. cerevisiae deletion strains, locus YLR058C, strain SHM2, stronger effect = lower value 0.967 | S. cerevisiae deletion strains, locus YLR102C, strain apc9, stronger effect = lower value 0.993 | S. cerevisiae deletion strains, locus YLR113W, strain HOG1, stronger effect = lower value 0.956 | S. cerevisiae deletion strains, locus YLR262C, strain YPT6, stronger effect = lower value 0.937 | S. cerevisiae deletion strains, locus YLR268W, strain sec22, stronger effect = lower value 1.07 | S. cerevisiae deletion strains, locus YLR330W, strain CHS5, stronger effect = lower value 0.977 | S. cerevisiae deletion strains, locus YLR342W, strain FKS1 (second series), stronger effect = lower value 0.985 | S. cerevisiae deletion strains, locus YLR371W, strain rom2, stronger effect = lower value 0.972 | S. cerevisiae deletion strains, locus YLR418C, strain cdc73, stronger effect = lower value 0.956 | S. cerevisiae deletion strains, locus YML016C, strain PPZ1, stronger effect = lower value 0.978 | S. cerevisiae deletion strains, locus YML032C, strain rad52, stronger effect = lower value 1 | S. cerevisiae deletion strains, locus YML124C, strain tub3, stronger effect = lower value 0.985 | S. cerevisiae deletion strains, locus YMR078C, strain ctf18, stronger effect = lower value 0.987 | S. cerevisiae deletion strains, locus YMR223W, strain ubp8, stronger effect = lower value 0.971 | S. cerevisiae deletion strains, locus YMR263W, strain SAP30, stronger effect = lower value 0.978 | S. cerevisiae deletion strains, locus YMR307W, strain GAS1, stronger effect = lower value 1.01 | S. cerevisiae deletion strains, locus YNL067W, strain RPL9B, stronger effect = lower value 1.01 | S. cerevisiae deletion strains, locus YNL128W, strain TEP1, stronger effect = lower value 0.968 | S. cerevisiae deletion strains, locus YNL153C, strain GIM3, stronger effect = lower value 1 | S. cerevisiae deletion strains, locus YNL183C, strain NPR1, stronger effect = lower value 0.9 | S. cerevisiae deletion strains, locus YNL233W, strain BNI4, stronger effect = lower value 0.996 | S. cerevisiae deletion strains, locus YNL250W, strain rad50, stronger effect = lower value 0.987 | S. cerevisiae deletion strains, locus YNL271C, strain bni1, stronger effect = lower value 0.999 | S. cerevisiae deletion strains, locus YNL298W, strain CLA4, stronger effect = lower value 0.99 | S. cerevisiae deletion strains, locus YNL307C, strain MCK1, stronger effect = lower value 0.983 | S. cerevisiae deletion strains, locus YNL322C, strain KRE1, stronger effect = lower value 0.982 | S. cerevisiae deletion strains, locus YNR052C, strain pop2, stronger effect = lower value 1.01 | S. cerevisiae deletion strains, locus YOL006C, strain TOP1, stronger effect = lower value 0.966 | S. cerevisiae deletion strains, locus YOL012C, strain htz1 1.08 | S. cerevisiae deletion strains, locus YOL147C, strain pex11, stronger effect = lower value 0.987 | S. cerevisiae deletion strains, locus YOR061W, strain CKA2, stronger effect = lower value 0.974 | S. cerevisiae deletion strains, locus YOR069W, strain VPS5, stronger effect = lower value 0.986 | S. cerevisiae deletion strains, locus YOR136W, strain idh2, stronger effect = lower value 0.981 | S. cerevisiae deletion strains, locus YOR144C, strain elg1, stronger effect = lower value 0.991 | S. cerevisiae deletion strains, locus YOR184W, strain ser1, stronger effect = lower value 0.974 | S. cerevisiae deletion strains, locus YOR231W, strain MKK1, stronger effect = lower value 0.964 | S. cerevisiae deletion strains, locus YOR316C, strain cot1, stronger effect = lower value 0.992 | S. cerevisiae deletion strains, locus YPL055C, strain LGE1, stronger effect = lower value 0.963 | S. cerevisiae deletion strains, locus YPL241C, strain CIN2, stronger effect = lower value 0.989 | S. cerevisiae deletion strains, locus YPL256C, strain CLN2, stronger effect = lower value 0.961 | S. cerevisiae deletion strains, locus YPR119W, strain clb2, stronger effect = lower value 0.987 | S. cerevisiae deletion strains, locus YPR141C, strain kar3, stronger effect = lower value 0.979 | S. cerevisiae deletion strains, locus YPR163C, strain tif3, stronger effect = lower value 0.992 | S. cerevisiae deletion strains, locus YPR167C, strain met16, stronger effect = lower value 0.997 | S. cerevisiae deletion strains, strain wtn01, stronger effect = lower value 1.01 | S. cerevisiae strains, strain wild type, stronger effect = lower value 0.98

COc1ccc(CCCOc2cc(CCn3ccnc3)ccc2OC)cc1
inactive: S. cerevisiae deletion strains, locus YER002W, strain NOP16, stronger effect = lower value 1.03
